# From PubChem BioAssay (NCATS)
# Where “and” joins values, the source holds several entries; their conditions need not be identical. Identical values can stand only once. Inconclusive results are not listed. Entries that show only a call come without a potency. Values without a mark were called inactive. Calls of active or inactive are those of the source. Calls come from the whole dose curve; as a rule, active = well fitted curve in the direction sought with a large enough effect; inconclusive = small, poorly fitted or top-dose-only effect, or another doubt; inactive = no such curve, though single readings can be large; an effect the other way counts as inactive or inconclusive.
# What was measured:
# [1] = target: Cellular tumor antigen p53 (Homo sapiens) (UniProt P04637); assay: Primary qHTS for small molecule compounds that upregulate eGFP-tagged delta133p53alpha (in N-terminal) cells. (AID 2060322); details: NCI-H358 eGFP-delta133p53alpha fluorescence, 24 h; activation: active compounds read high; note: nearly all actives have a fitted effect of over 75% in size; note: potency is the fitted concentration of half-maximal effect; for activation: series mostly up to about 56 µM
# Cellular tumor antigen p53 (Homo sapiens), sequence (P04637 whole entry, looked up): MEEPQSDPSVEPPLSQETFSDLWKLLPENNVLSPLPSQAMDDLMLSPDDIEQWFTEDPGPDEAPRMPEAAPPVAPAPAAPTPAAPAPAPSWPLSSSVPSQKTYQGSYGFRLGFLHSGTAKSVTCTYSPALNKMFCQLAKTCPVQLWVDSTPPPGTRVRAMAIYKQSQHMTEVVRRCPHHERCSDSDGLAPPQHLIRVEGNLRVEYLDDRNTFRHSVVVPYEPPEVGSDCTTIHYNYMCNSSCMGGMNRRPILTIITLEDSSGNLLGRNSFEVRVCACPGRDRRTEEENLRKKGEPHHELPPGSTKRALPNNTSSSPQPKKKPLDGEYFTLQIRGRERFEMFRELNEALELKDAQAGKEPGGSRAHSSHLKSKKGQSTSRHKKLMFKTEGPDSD
# Procedure, shortened: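 NCI-H358 cells pre-induced 24 h with 10 ng/ml doxycycline to express N-terminal eGFP-delta133p53alpha, then dosed 24 h at 37C without doxycycline; fixed, Hoechst-stained, GFP intensity by laser scanning cytometry, normalized to DMSO (0%) and 57.5 uM 5-azacytidine (100%).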
# [2] = target: Aldehyde dehydrogenase, mitochondrial (Homo sapiens) (UniProt P05091); assay: qHTS for Inhibitors of the Aldehyde Dehydrogenase Family (ALDH2) Primary screen (AID 2061308); note: nearly all actives have a fitted effect of over 55% in size
# [3] = target: Retinaldehyde dehydrogenase 3 (Homo sapiens) (UniProt P47895); assay: qHTS for Inhibitors of the Aldehyde Dehydrogenase Family (ALDH1A3) Primary screen (AID 2061315); note: potency is the fitted concentration of half-maximal effect
# [4] = BET inhibitor-based combinations targeting novel dependencies in MECOM-rearranged (r) AML: SET-2 cell line (AID 2202231); details: SET-2 AML cells viability, CellTiter-Glo luminescence, 48 h; viability: active compounds read low, series mostly up to about 46 µM; note: nearly all actives have a fitted effect of over 35% in size
# Procedure, shortened: (§1)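 Luminescent ATP readout (CellTiter-Glo) after 48 hr drug exposure gives viability. Curves span 11 concentrations and are normalized to DMSO and empty wells. Activity is reported as area under the curve and its Z-transform within each cell line.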
# [5] = BET inhibitor-based combinations targeting novel dependencies in MECOM-rearranged (r) AML: OCI-AML3 cell line (AID 2202232); details: Potency: OCI-AML3 viability; note: nearly all actives have a fitted effect of over 35% in size; note: potency is the fitted concentration of half-maximal effect
# Procedure, shortened: as §1
# [6] = BET inhibitor-based combinations targeting novel dependencies in MECOM-rearranged (r) AML: UCSD-AML1 cell line (AID 2202235); note: nearly all actives have a fitted effect of over 40% in size; note: potency is the fitted concentration of half-maximal effect
# Procedure, shortened: (§2)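 Luminescent ATP readout (CellTiter-Glo, 15 min at room temperature) after 48 hr drug exposure gave viability. Dose-response curves, normalized to DMSO and empty-well controls, were summarized as area under the curve and its mean-centred Z-score.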
# [7] = BET inhibitor-based combinations targeting novel dependencies in MECOM-rearranged (r) AML: AML-191 cell line (AID 2202236; note: nearly all actives have a fitted effect of over 35% in size; note: potency is the fitted concentration of half-maximal effect)
# Procedure, shortened: as §1
# [8] = BET inhibitor-based combinations targeting novel dependencies in MECOM-rearranged (r) AML: AML-194 cell line (AID 2202237; note: nearly all actives have a fitted effect of over 40% in size; note: potency is the fitted concentration of half-maximal effect)
# Procedure, shortened: as §1
# [9] = BET inhibitor-based combinations targeting novel dependencies in MECOM-rearranged (r) AML: MV-4-11 cell line (AID 2202233); note: nearly all actives have a fitted effect of over 45% in size; note: potency is the fitted concentration of half-maximal effect
# Procedure, shortened: as §2
# [10] = BET inhibitor-based combinations targeting novel dependencies in MECOM-rearranged (r) AML: HNT-34 cell line (AID 2202234); note: nearly all actives have a fitted effect of over 35% in size
# Procedure, shortened: as §2
# [11] = target: Retinaldehyde dehydrogenase 3 (Homo sapiens) (UniProt P47895); assay: qHTS for Inhibitors of the Aldehyde Dehydrogenase Family (ALDH1A3) Confirmatory screens (AID 2061311); note: nearly all actives have a fitted effect of over 60% in size; note: potency is the fitted concentration of half-maximal effect
# [12] = target: Retinaldehyde dehydrogenase 3 (Homo sapiens) (UniProt P47895); assay: qHTS for Inhibitors of the Aldehyde Dehydrogenase Family (ALDH1A3) Validation screen (AID 2061312); note: nearly all actives have a fitted effect of over 45% in size; note: potency is the fitted concentration of half-maximal effect
# [13] = target: Aldehyde dehydrogenase 1A1 (Homo sapiens) (UniProt P00352); assay: qHTS for Inhibitors of the Aldehyde Dehydrogenase Family (ALDH1A1) Confirmatory screens (AID 2061316); note: nearly all actives have a fitted effect of over 65% in size; note: potency is the fitted concentration of half-maximal effect
compound,measurement,setting,value
C=C1[C@@H]2CC[C@@]3(C)[C@H](c4ccoc4)OC(=O)C[C@]13O[C@H]1CC(=O)C(C)(C)[C@H](C(OC(C)=O)C(=O)OC)[C@]12C (stereo not given in full),activation,[1],-8.4%
same,Potency,[2],inactive
same,Potency,[3],inactive
C/C=C(\C)C(=O)OC1C(C)OC(OC2C(C)OC(OC3CCC4(C)C(=CCC5C4CCC4(C)C(C(C)OC6OC(COC7OC(CO)C(O)C(O)C7O)C(O)C(O)C6O)CCC54O)C3)CC2OC)C(O)C1OC (stereo not given),activation,[1],0.763%
same,Potency,[2],inactive
same,Potency,[3],inactive
COc1ccc(N(C(=O)Oc2c(C)cccc2C)c2ccnc(Nc3ccc(N4CCN(C)CC4)cc3)n2)c(OC)c1,activation,[1],-14.2%
same,Potency,[2],inactive
same,Potency,[3],inactive
same,viability,[4],117%
same,Potency,[5],5.9 µM (active)
same,Potency,[6],inactive
same,Potency,[7],2.63 µM (active)
same,Potency,[8],inactive
CN[C@@H]1C[C@H]2O[C@@](C)([C@@H]1OC)n1c3ccccc3c3c4c(c5c6ccccc6n2c5c31)C(=O)NC4,Potency,[1],0.426 µM (active)
same,Potency,[2],inactive
same,Potency,[3],inactive
same,Potency,[5],0.0833 µM (active)
same,Potency,[6],0.0661 µM (active)
same,Potency,[8],0.0332 µM (active)
Cc1ccccc1-n1c(Cn2cnc3c(N)ncnc32)nc2cccc(C)c2c1=O,activation,[1],46.4% and -16.1%
same,Potency,[2],inactive
same,Potency,[3],inactive
same,viability,[4],110%
same,Potency,[5],2.95 µM (active)
same,Potency,[9],1.48 µM (active)
same,Potency,[10],inactive
same,Potency,[6],inactive
CCC(C)/C=C(C)/C=C/C1=CC2=C(Cl)C(=O)C(C)(OC(C)=O)C(=O)C2=CO1 (stereo not given),activation,[1],-16%
same,Potency,[3],inactive
CN(N=O)c1ccc(O)c(O)c1,activation,[1],-30.1%
same,Potency,[11],12.7 µM (active)
CNc1ccc2oc(C[C@H]3O[C@@]4(CC[C@H]3C)O[C@H](C(C)C(=O)c3ccc[nH]3)[C@H](C)C[C@H]4C)nc2c1C(=O)O (stereo not given in full),Potency,[1],19 µM (active)
same,Potency,[12],14.1 µM (active)
same,Potency,[3],11.2 µM (active)
CN1C[C@@H]2CN(c3ccc(-c4ccccc4)nn3)C[C@@H]2C1,activation,[1],14.3%
same,Potency,[2],inactive
same,Potency,[3],inactive
COC(=O)[C@@]12C(=O)C(C)C(=O)[C@]1(C)C(C)=C[C@H]1[C@]3(C=O)CC[C@H](OC(C)=O)C(C)(C)[C@H]3CC[C@@]12C (stereo not given in full),activation,[1],19.1%
same,Potency,[2],inactive
same,Potency,[3],inactive
COc1cc(C)[nH]c(=O)c1CNC(=O)c1c(C)n([C@H](C)C2CCOCC2)c2ccccc12,activation,[1],-8.11%
same,Potency,[2],inactive
same,Potency,[3],inactive
same,Potency,[5],inactive
same,Potency,[9],inactive
same,Potency,[10],inactive
same,Potency,[6],inactive
same,Potency,[7],inactive
CC1(N2CCC(n3c([C@@H]4CCCNC4)nc4ccccc43)CC2)CCCCCCC1,activation,[1],44.9% and 4.3%
same,Potency,[2],inactive
same,Potency,[3],inactive
same,Potency,[5],16.6 µM (active)
same,Potency,[9],16.6 µM (active)
same,Potency,[7],20.9 µM (active)
COc1ccc2c(c[n+](C)c3c4cc5c(cc4ccc23)OCO5)c1OC,Potency,[1],43.2 µM (active)
same,Potency,[11],7.12 µM (active)
same,Potency,[13],6.34 µM (active)
same,Potency,[5],5.9 µM (active)
same,Potency,[9],5.25 µM (active)
O=C(Oc1ccc([N+](=O)[O-])cc1)N1CCC(C(O)(c2ccc3c(c2)OCO3)c2ccc3c(c2)OCO3)CC1,activation,[1],9.18% and -1.67%
same,Potency,[2],inactive
same,Potency,[3],inactive
same,viability,[4],104%
same,Potency,[6],inactive
same,Potency,[8],inactive
CN(C)[C@@H]1C(=O)C(C(N)=O)=C(O)[C@@]2(O)C(=O)C3=C(O)c4c(O)ccc(Cl)c4[C@@](C)(O)C3C[C@@H]12 (stereo not given in full),Potency,[1],23.9 µM (active)
same,Potency,[11],inactive
same,Potency,[3],inactive
same,Potency,[13],inactive
CCOC(=O)Nc1ccc(NCc2ccc(F)cc2)cc1N,activation,[1],-10.3% and -0.955%
same,Potency,[2],inactive
same,Potency,[9],inactive
same,Potency,[6],inactive
same,Potency,[7],inactive
same,Potency,[8],inactive
CN(CC[C@H](N)CC(=O)N[C@H]1C=C[C@@H](n2ccc(N)nc2=O)O[C@@H]1C(=O)O)C(=N)N,activation,[1],7.14%
same,"activity change, negative = inhibition",[2],-3.48% [at 11.2 µM]
same,"activity change, negative = inhibition",[3],7.62% [at 11.2 µM]
FC(F)(F)c1ccc(N2CCNCC2)nc1Cl,activation,[1],-26.3%
same,Potency,[12],inactive
same,Potency,[3],inactive
CNC(=O)c1ccc(N2C(=S)N(c3ccc(C#N)c(C(F)(F)F)c3)C(=O)C23CCC3)cc1F,activation,[1],38.4% and -8.11%
same,Potency,[2],inactive
same,Potency,[3],inactive
same,viability,[4],101%
same,Potency,[7],inactive
CCCCOC(=O)c1ccnc2cc(C(OCCN3CCCCC3)c3ccccc3Cl)sc12 (stereo not given),activation,[1],25.7%
same,Potency,[2],inactive
same,Potency,[3],inactive
